Screens as filed in PubChem BioAssay.
The full list was thinned out, with hits kept by preference.
ST2 inh: inhibitors of human ST2 (IL1RL1) binding to IL-33; Q01638; AlphaLISA ST2-Fc/biotin-IL-33 interaction, 1 h; inhibition, % for hits at 17 µM; hit rate 2.3% among 78,000; in the data active = inhibition above about 30%
Target sequence (Q01638 whole entry, looked up): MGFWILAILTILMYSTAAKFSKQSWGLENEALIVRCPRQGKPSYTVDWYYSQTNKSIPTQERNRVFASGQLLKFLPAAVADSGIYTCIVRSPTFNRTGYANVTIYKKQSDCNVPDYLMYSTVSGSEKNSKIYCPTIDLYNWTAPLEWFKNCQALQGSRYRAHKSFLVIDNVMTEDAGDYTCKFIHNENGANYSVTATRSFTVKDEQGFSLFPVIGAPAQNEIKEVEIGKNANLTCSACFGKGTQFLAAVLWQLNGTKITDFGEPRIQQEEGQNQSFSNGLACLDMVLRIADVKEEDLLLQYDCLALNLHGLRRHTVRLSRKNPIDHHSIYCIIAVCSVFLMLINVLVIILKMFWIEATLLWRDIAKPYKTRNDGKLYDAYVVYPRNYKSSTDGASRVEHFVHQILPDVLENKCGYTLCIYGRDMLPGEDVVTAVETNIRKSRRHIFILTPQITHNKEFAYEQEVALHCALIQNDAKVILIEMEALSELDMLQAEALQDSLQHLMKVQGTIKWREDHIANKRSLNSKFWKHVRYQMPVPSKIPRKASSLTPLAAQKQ
An asterisk follows results filed as active.

How did COc1ccc(-c2csc(/C(C#N)=C\c3ccc(F)cc3)n2)cc1OC do in these assays?
ST2 inh: inactive

What do the screens show for `CC(C)n1c(Br)nc2c1c(=O)[nH]c(=O)n2C`?
ST2 inh: inactive

Results for Cc1ccc(NC(=O)C(c2ccccc2)c2ccccc2)c([N+](=O)[O-])c1 ?
ST2 inh: 41.0%*

Results for Cc1nc2ccc(N(C)C)cc2s1 ?
ST2 inh: 33.0%*

Results for C=CCn1c(C)nc2c(sc3nc4c(cc32)COC(C)(C)C4)c1=O ?
ST2 inh: inactive

Results for C=CCn1cc(C(=O)NC2CCCCC2)c(=O)c2cc(S(=O)(=O)N3CCCCCC3)ccc21 ?
ST2 inh: inactive

Results for O=[N+]([O-])c1ccc(CN2CCN(Cc3ccccc3)CC2)o1 ?
ST2 inh: inactive

Results for CCC(C)NC(=O)CCS(=O)(=O)c1cc(Br)cc2c1N(C(=O)C1CC1)CC2 (stereo not drawn) ?
ST2 inh: inactive

What do the screens show for `N#C/C(=C\c1ccccc1[N+](=O)[O-])c1nc(-c2ccc(Cl)c(Cl)c2)cs1`?
ST2 inh: inactive

How did COc1ccccc1-n1c(SCc2ccc(Br)cc2)nc2c(c1=O)SCC2 do in these assays?
ST2 inh: inactive

What do the screens show for `CSc1ccc(CN2CCN(c3ncccn3)CC2)cc1`?
ST2 inh: inactive

How did CC1(C)CC(=O)c2cc(OCC(=O)NCc3cccs3)ccc2O1 do in these assays?
ST2 inh: inactive

What do the screens show for `Cc1ccc(N=Cc2nc(-c3ccccc3F)oc2O)c(C)c1`?
ST2 inh: 33.0%*

How did CN1CCc2[nH]c3c(Cl)cccc3c2C1 do in these assays?
ST2 inh: inactive

What do the screens show for `CC(=O)Cc1nsc(NC(=O)c2cccc(Cl)c2)n1`?
ST2 inh: inactive

What do the screens show for `CCCc1cc(NCCOC)n2c(nc3ccccc32)c1C#N`?
ST2 inh: inactive

How did CCCCOc1ccc(C2C(C#N)=C(N)Oc3n[nH]c(C)c32)cc1 (stereo not drawn) do in these assays?
ST2 inh: inactive

Results for Cc1cccc(OCC(=O)N2CC3(C)CC2CC(C)(C)C3)c1C (stereo not drawn) ?
ST2 inh: inactive

How did COc1ccc2oc(=Nc3ccc(C(F)(F)F)cc3)c(C(=O)NC(C)=O)cc2c1 do in these assays?
ST2 inh: inactive

Results for COC(=O)c1c(NC(=O)c2sc3ccccc3c2Cl)sc2c1CCN(C)C2 ?
ST2 inh: 37.0%*

How did Cc1ccccc1Cc1c(C)nc2nc(SCC(=O)O)nn2c1C do in these assays?
ST2 inh: inactive

What do the screens show for `Cc1ccc(NC(=O)c2ccc(Cl)cc2Cl)c(C)c1`?
ST2 inh: inactive

What do the screens show for `COc1ccc(CN2C(=Nc3ccccc3)S[C@H]3[C@@H]2[C@@H](O)[C@H](O)C[C@@H]3C(N)=O)cc1`?
ST2 inh: inactive

How did CCC(C(=O)Nc1cccc(C)n1)c1ccccc1 (stereo not drawn) do in these assays?
ST2 inh: inactive

How did CN(Cc1cnccn1)C(=O)CC1C(=O)NCCN1Cc1ccc(F)cc1Cl (stereo not drawn) do in these assays?
ST2 inh: inactive

Results for COc1nc2c(cc1C(=O)N1Cc3cnc(CC(C)C)nc3C1)CCC2 ?
ST2 inh: inactive

What do the screens show for `CN1CCCCCC1C(=O)N1CCC(N2CCC(C(=O)NC3CC3)CC2)CC1` (stereo not drawn)?
ST2 inh: inactive

Results for COc1cc2c(C(=O)NCCCN3CCOCC3)cn(CC(C)C)c(=O)c2cc1OC ?
ST2 inh: inactive

How did CC1CCCCN1CCNS(=O)(=O)c1cccc2cccnc12 (stereo not drawn) do in these assays?
ST2 inh: inactive

What do the screens show for `Cc1nnsc1CN(C)C(=O)C1=NNC(=O)CC1`?
ST2 inh: inactive

How did O=C(Nc1cccc(F)c1)c1oc2ccccc2c1NC(=O)C1CCCCC1 do in these assays?
ST2 inh: inactive

Results for Cc1ccc(N2CN=C3SCC(=O)N3C2)cc1Cl ?
ST2 inh: inactive

What do the screens show for `CC(NC(=O)/C(C#N)=C/c1ccc(Cl)c(Cl)c1)c1ccccc1` (stereo not drawn)?
ST2 inh: inactive

What do the screens show for `COc1ccc(C2CC(=O)C3=C(C2)Nc2ccccc2NC3c2ccc(C)o2)cc1` (stereo not drawn)?
ST2 inh: inactive

What do the screens show for `COc1cccc2cc(-c3nc(-c4ccc(Cl)cc4)cs3)c(=O)oc12`?
ST2 inh: inactive

What do the screens show for `CCNc1nc2ccccn2c(=O)c1/C=C1\SC(=O)N(CC)C1=O`?
ST2 inh: 30.0%*

How did CCCS(=O)(=O)N1CCCC(C(=O)N2CCN(c3ncccn3)CC2)C1 (stereo not drawn) do in these assays?
ST2 inh: inactive

What do the screens show for `O=C(c1ccco1)N1CCN(C(=O)c2cccn3c(=O)c4c5c(sc4nc23)CCCC5)CC1`?
ST2 inh: inactive

What do the screens show for `O=C(Nc1ccc([N+](=O)[O-])cc1)c1cc(I)ccc1Cl`?
ST2 inh: inactive

How did COc1ccc(C2C3C(=O)NC(=O)C3ON2c2ccc(Cl)cc2)cc1 (stereo not drawn) do in these assays?
ST2 inh: 31.0%*

Results for CC1(O)c2ccccc2C(=O)N1Cc1ccccc1 (stereo not drawn) ?
ST2 inh: inactive

Results for CC1C(=O)C(C)C(c2ccccc2O)NC1c1ccccc1O (stereo not drawn) ?
ST2 inh: inactive

How did COc1ccc(OC)c(N2C(=O)Nc3cc(Cl)c(Cl)cc3N2O)c1 do in these assays?
ST2 inh: inactive

How did CCNc1ccc(Br)cc1-c1nc2ccccc2n(CC)c1=O do in these assays?
ST2 inh: 77.0%*

How did O=C1c2ccccc2C(=O)[C@H]2C3c4ccccc4C(c4ccccc43)[C@@H]12 do in these assays?
ST2 inh: 32.0%*

What do the screens show for `O=C(CN1CCCCCC1)N1CCCc2c1c(=O)oc1ccc(OCc3ccccc3)cc21`?
ST2 inh: 30.0%*

How did Cc1onc(-c2ccccc2Cl)c1C(=O)Nc1sc2c(c1C#N)CCC(C)C2 (stereo not drawn) do in these assays?
ST2 inh: inactive

How did COC(=O)c1ccc(-c2noc(CN(C)Cc3ccc4nsnc4c3)n2)cc1 do in these assays?
ST2 inh: inactive

Results for O=C(c1ccc2c(Cl)c3c(nc2c1)CCCC3)N1CCOCC1 ?
ST2 inh: inactive

What do the screens show for `CC(C)CN1CCNC(=O)C1CC(=O)N(C)Cc1cccc2cccnc12` (stereo not drawn)?
ST2 inh: 79.0%*

How did O=C1c2ccccc2C(=O)C1c1cccc2c1CCCC2 do in these assays?
ST2 inh: inactive

What do the screens show for `NCCc1cccc(-c2cc(NCc3ccccn3)nc3[nH]ccc23)c1`?
ST2 inh: 35.0%*

How did Cc1ccc(-c2cc(=O)c(=O)[nH][nH]2)cc1 do in these assays?
ST2 inh: inactive

What do the screens show for `CC1=C(C(=O)Nc2ccccn2)C(c2ccc(Br)cc2)C2=C(CCCC2=O)N1` (stereo not drawn)?
ST2 inh: inactive

How did O=C(COc1ccccc1)N1CCN(c2ccc([N+](=O)[O-])c(NCCc3ccccc3)c2)CC1 do in these assays?
ST2 inh: 33.0%*

Results for Cc1ccccc1NC(=O)c1cccc(Br)c1 ?
ST2 inh: inactive

Results for COc1ccc(C2CC(c3ccccc3)=NN2S(=O)(=O)c2ccccc2)cc1 (stereo not drawn) ?
ST2 inh: inactive

How did Cc1cc(C(=O)N(CC2CCN(Cc3ccccc3F)CC2)CC2CCCO2)n(C)n1 (stereo not drawn) do in these assays?
ST2 inh: inactive

Results for COc1ccccc1N1CCN(C2CCN(C(=O)c3ccco3)CC2)CC1 ?
ST2 inh: inactive

How did CCN(Cc1noc(C2CC2)n1)C(=O)c1ccc2c(c1)OCCN2C do in these assays?
ST2 inh: inactive

How did Cc1sc2nc3c(C(=O)NCc4ccccc4Cl)cccn3c(=O)c2c1C do in these assays?
ST2 inh: inactive

How did COc1ccccc1-c1cc(C(=O)Nc2sc3c(c2C#N)CCCC3)no1 do in these assays?
ST2 inh: inactive

What do the screens show for `COc1cc(C=Nc2c(C)n(C)n(-c3ccccc3)c2=O)c([N+](=O)[O-])cc1OC`?
ST2 inh: inactive
